This test has as its target Ubiquitin carboxyl-terminal hydrolase 2 (Homo sapiens) (UniProt O75604). As to the kind of experiment: Confirmation Concentration-response Assay for Inhibitors of Ubiquitin-specific Protease USP2a. Particulars: USP2 core, Ub-PLA2 coupled fluorescence, NBD C6-HPC. The text has this: NIH Molecular Libraries Screening Centers Network [MLSCN] NIH Chemical Genomics Center [NCGC] MLSCN Grant: XO1-MH079852-01 PI Name: Nicholson, Ben. Progenra Inc, Malvern, PA NCGC Assay Overview: Homeostasis of cellular proteins is maintained through a combination of synthesis and degradation. The pathway that accounts for the majority of protein degradation is the ubiquitin-proteasomal pathway. Ubiquitin (Ub) is highly conserved in all cells and the generation of a multi-Ub chain typically targets proteins for degradation by the proteasome. However, ubiquitination is highly reversible and dynamic. […] Thus, this coupled assay gives a fluorescent read-out, which is generated through the cleavage of the PLA2 reporter enzyme. […]
NCGC Assay Protocol Summary: The assay buffer, prepared fresh at the day of the assay, contains 20mM Tris-HCl pH 8.0, 2mM CaCl2, 2mM beta-Mercaptoethanol, 0.1% DMSO. […] Plates were read immediately (0 Hour) on an Envision (Perkin Elmer) plate reader using the following wavelengths Ex 460nm /Em 535nm. Then, the assay plates were incubated for 2.5 hours and read again on the Envision using the same settings Data were normalized to the to AC100 inhibition (NEM). Concentration-response curves were fitted to the normalized data and the concentration-response curves were then classified based on curve quality (r2), response magnitude and degree of measured activity. […]

Each structure is given as a SMILES string. Inconclusive results are not listed. Calls of active or inactive are those of the source. The call rests on the fitted dose curve; in most records, active means well fitted inhibition curve with a large enough effect; inconclusive means small, poorly fitted or top-dose-only effect; inactive means no such curve, though single readings can be large or run the other way.

Ubiquitin carboxyl-terminal hydrolase 2 (Homo sapiens), sequence (O75604 whole entry, looked up): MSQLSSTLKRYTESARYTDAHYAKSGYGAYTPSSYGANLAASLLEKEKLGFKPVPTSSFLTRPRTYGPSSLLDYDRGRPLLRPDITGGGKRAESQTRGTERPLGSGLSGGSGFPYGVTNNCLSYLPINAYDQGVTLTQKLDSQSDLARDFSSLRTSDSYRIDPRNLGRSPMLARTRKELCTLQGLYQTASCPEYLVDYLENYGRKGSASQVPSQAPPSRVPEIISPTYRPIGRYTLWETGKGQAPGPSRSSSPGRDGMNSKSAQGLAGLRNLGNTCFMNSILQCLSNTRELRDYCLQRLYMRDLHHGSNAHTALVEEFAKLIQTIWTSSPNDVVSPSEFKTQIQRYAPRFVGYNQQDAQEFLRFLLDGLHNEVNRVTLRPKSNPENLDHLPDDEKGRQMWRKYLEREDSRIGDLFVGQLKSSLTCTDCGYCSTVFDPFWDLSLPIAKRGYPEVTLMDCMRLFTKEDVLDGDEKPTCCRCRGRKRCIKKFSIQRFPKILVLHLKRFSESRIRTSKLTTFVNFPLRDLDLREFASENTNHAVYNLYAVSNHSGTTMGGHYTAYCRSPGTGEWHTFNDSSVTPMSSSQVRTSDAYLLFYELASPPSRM

Turning to `Cc1ccc2scc(N3CCN(C)CC3)c(=O)c2c1`, the Potency is 12.6 µM (active).
